Laboratory results reported in PubChem BioAssay (EPA / NIEHS).
Activity calls are given as the source filed them. Rule for the calls: active = hit-call score of the fitted dose curve at least 0.9, where 1 is the maximum; inactive = score below 0.9.

Key:
[1] = BSK_CASM3C_SRB: Viability Assessment in the BioMAP Diversity Plus: CASM3C Assay (AID 2283050); details: primary human coronary artery smooth muscle cells;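 note: total protein by SRB staining as cytotoxicity measure in parallel cultures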
[2] = read-out: Thrombomodulin, THBD (gene 7056); assay: BSK_CASM3C_Thrombomodulin: BioMAP Diversity Plus: CASM3C Assay for Thrombomodulin Biomarker Activity (AID 2283051); details: primary human coronary artery smooth muscle cells; actives raise or lower the signal;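 note: thrombomodulin protein level measured by ELISA 24 h after dosing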
[3] = read-out: Tissue Factor, F3 (gene 2152); assay: BSK_CASM3C_TissueFactor: BioMAP Diversity Plus: CASM3C Assay for Tissue Factor Biomarker Activity (AID 2283052); details: primary human coronary artery smooth muscle cells; actives raise or lower the signal;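 note: cell surface tissue factor protein level read by ELISA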
[4] = read-out: Urokinase-type plasminogen activator receptor (uPAR), PLAUR (gene 5329); assay: BSK_CASM3C_uPAR: BioMAP Diversity Plus: CASM3C Assay for Urokinase-type plasminogen activator receptor (uPAR) Biomarker Activity (AID 2283054); details: primary human coronary artery smooth muscle cells; actives raise or lower the signal;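 note: cell-surface uPAR protein level quantified by ELISA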
[5] = read-out: Vascular cell adhesion molecule 1 (VCAM1), VCAM1 (gene 7412); assay: BSK_CASM3C_VCAM1: BioMAP Diversity Plus: CASM3C Assay for Vascular cell adhesion molecule 1 (VCAM1) Biomarker Activity (AID 2283055); details: primary human coronary artery smooth muscle cells; actives raise or lower the signal;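 note: VCAM-1 protein level quantified by ELISA on the cells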
[6] = read-out: Collagen III, COL3A1 (gene 1281); assay: BSK_hDFCGF_CollagenIII: BioMAP Diversity Plus: hDFCGF Assay for Collagen III Biomarker Activity (AID 2283056); details: primary human foreskin fibroblasts; actives raise or lower the signal
Procedure, shortened: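 Response relative to DMSO, fitted in both directions, reflects ELISA-measured collagen III in human primary skin fibroblasts 24 h after compound addition.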

[7] = read-out: Epidermal growth factor receptor (EGFR), EGFR (gene 1956); assay: BSK_hDFCGF_EGFR: BioMAP Diversity Plus: hDFCGF Assay for Epidermal growth factor receptor (EGFR) Biomarker Activity (AID 2283057); details: primary human foreskin fibroblasts; actives raise or lower the signal
Procedure, shortened: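 Measured by ELISA: EGFR levels on primary human foreskin fibroblasts 24 h after chemical treatment, analysed relative to DMSO with bidirectional fitting.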

[8] = read-out: Interleukin-8 (IL8), CXCL8 (gene 3576); assay: BSK_hDFCGF_IL8: BioMAP Diversity Plus: hDFCGF Assay for Interleukin-8 (IL8) Biomarker Activity (AID 2283058); details: primary human foreskin fibroblasts; actives raise or lower the signal
Procedure, shortened: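 Fibroblast monolayers (human foreskin, hDFCGF) received test chemical for 24 h before ELISA detection of IL-8; either increases or decreases relative to DMSO count as activity.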

[9] = BSK_hDFCGF_Proliferation: Cell Proliferation Assessment in the BioMAP Diversity Plus: hDFCGF Assay (AID 2283059); details: primary human foreskin fibroblasts;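 note: curves fitted for both rise and fall of signal versus DMSO baseline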
Procedure, shortened: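 Total protein read at 560 nm after 0.1% SRB staining of TCA-fixed human skin fibroblasts, […]. Activity is fitted in both directions relative to DMSO as baseline.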

[10] = read-out: Macrophage colony-stimulating factor (MCSF), CSF1 (gene 1435); assay: BSK_hDFCGF_MCSF: BioMAP Diversity Plus: hDFCGF Assay for Macrophage colony-stimulating factor (MCSF) Biomarker Activity (AID 2283060); details: primary human foreskin fibroblasts; actives raise or lower the signal
Procedure, shortened: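 fibroblasts (human foreskin, primary), 24 h post-dose; M-CSF by ELISA; bidirectional fit, DMSO = baseline.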

[11] = BSK_hDFCGF_SRB: Viability Assessment in the BioMAP Diversity Plus: hDFCGF Assay (AID 2283061); details: primary human foreskin fibroblasts;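 note: cells exposed to compound for 24 h before the read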
Procedure, shortened: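 SRB-based viability read on primary human skin fibroblasts at 24 h: TCA fixation, 0.1% dye, 560 nm. Gain or loss of signal is fitted against the DMSO negative control.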

[12] = read-out: TIMP metallopeptidase inhibitor 1 (TIMP1), TIMP1 (gene 7076); assay: BSK_hDFCGF_TIMP1: BioMAP Diversity Plus: hDFCGF Assay for TIMP metallopeptidase inhibitor 1 (TIMP1) Biomarker Activity (AID 2283062); details: primary human foreskin fibroblasts; actives raise or lower the signal
Procedure, shortened: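 Bidirectional curve fitting against DMSO baseline yielded this endpoint, based on ELISA detection of TIMP-1 in primary human foreskin fibroblasts exposed to compound for 24 h.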

[13] = read-out: Monokine induced gamma interferon (MIG), CXCL9 (gene 4283); assay: BSK_hDFCGF_MIG: BioMAP Diversity Plus: hDFCGF Assay for Monokine induced gamma interferon (MIG) Biomarker Activity (AID 2283063); details: primary human foreskin fibroblasts; actives raise or lower the signal
Procedure, shortened: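 Endpoint derived by bidirectional fitting relative to DMSO; MIG quantified via ELISA in primary human foreskin fibroblasts harvested 24 h after dosing.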

[14] = read-out: Matrix Metallopeptidase 1 (MMP1), MMP1 (gene 4312); assay: BSK_hDFCGF_MMP1: BioMAP Diversity Plus: hDFCGF Assay for Matrix Metallopeptidase 1 (MMP1) Biomarker Activity (AID 2283064); details: primary human foreskin fibroblasts; actives raise or lower the signal
Procedure, shortened: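 Primary human foreskin fibroblasts in the hDFCGF system were dosed with test chemical, and MMP1 was measured by ELISA 24 h later. Values come from bidirectional curve fitting against the DMSO baseline.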

[15] = read-out: Vascular cell adhesion molecule 1 (VCAM1), VCAM1 (gene 7412); assay: BSK_hDFCGF_VCAM1: BioMAP Diversity Plus: hDFCGF Assay for Vascular cell adhesion molecule 1 (VCAM1) Biomarker Activity (AID 2283065); details: primary human foreskin fibroblasts; actives raise or lower the signal;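 for AC50: VCAM-1 protein level quantified by ELISA after 24 h chemical exposure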
Procedure, shortened: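 Measured after 24 h chemical treatment of primary human skin fibroblasts, VCAM-1 was detected by ELISA and concentration-response analysed in both directions versus DMSO vehicle.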

[16] = read-out: Plasminogen activator inhibitor-1 (PAI1), SERPINE1 (gene 5054); assay: BSK_hDFCGF_PAI1: BioMAP Diversity Plus: hDFCGF Assay for Plasminogen activator inhibitor-1 (PAI1) Biomarker Activity (AID 2283066); details: primary human foreskin fibroblasts; actives raise or lower the signal
Procedure, shortened: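 PAI-1 levels, determined by ELISA, served as the endpoint in human foreskin fibroblast cultures exposed to compound for 24 h, with DMSO as baseline.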

[17] = read-out: Intercellular Adhesion Molecule 1 (ICAM1), ICAM1 (gene 3383); assay: BSK_KF3CT_ICAM1: BioMAP Diversity Plus: KF3CT Assay for Intercellular Adhesion Molecule 1 (ICAM1) Biomarker Activity (AID 2283067); details: primary human keratinocytes with fibroblasts; actives raise or lower the signal
Procedure, shortened: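 Bidirectional curve fitting against a DMSO baseline was applied to ICAM-1 ELISA signal from primary human skin co-cultures harvested 24 h after treatment, with SRB staining of parallel wells for overt cytotoxicity.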

[18] = read-out: Interferon-gamma inducible Protein 10 (IP10), CXCL10 (gene 3627); assay: BSK_KF3CT_IP10: BioMAP Diversity Plus: KF3CT Assay for Interferon-gamma inducible Protein 10 (IP10) Biomarker Activity (AID 2283068); details: primary human keratinocytes with fibroblasts; actives raise or lower the signal
Procedure, shortened: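 Human keratinocyte plus foreskin fibroblast primary co-culture exposed to test chemical for 24 h; IP-10 measured by ELISA. Concentration-response fitted bidirectionally against DMSO control as baseline.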

[19] = BSK_KF3CT_SRB: Viability Assessment in the BioMAP Diversity Plus: KF3CT Assay (AID 2283069); details: primary human keratinocytes with fibroblasts;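 note: total protein by sulforhodamine B staining as a cytotoxicity measure; fitted for both signal gain and loss against DMSO baseline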
Procedure, shortened: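 Human primary keratinocyte plus foreskin fibroblast co-culture exposed to chemicals for 24 h. Total protein measured by 0.1% sulforhodamine B staining after 10% TCA fixation, read at 560 nm; bidirectional fitting versus DMSO baseline.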

Measured: AC50

CCCCCCCC/C=C\CCCCCCCC(=O)OC[C@@H](O)[C@H]1OC[C@H](O)[C@H]1O
inactive: all assays above

C=CCc1cc(S(=O)(=O)c2ccc(O)c(CC=C)c2)ccc1O
active: [1] 31.2 µM | [3] 36.7 µM | [4] 21.7 µM | [5] 35.7 µM | [6] 6.52 µM | [8] 34.4 µM | [9] 9.21 µM | [10] 27 µM | [11] 14.8 µM | [12] 26.4 µM | [13] 30.7 µM | [14] 31 µM | [15] 15 µM | [16] 10.2 µM | [17] 23.7 µM | [18] 13.8 µM | [19] 26.5 µM
inactive: [2] | [7]

CC(C)C(=O)Nc1ccc([N+](=O)[O-])c(C(F)(F)F)c1
active: [6] 31.7 µM
inactive: all other assays above
